HT1080 IDH1KD tx – kills HT-1080 cells with IDH1 knockdown; AID 686971; Potency, µM (highest dose often 46.1 µM), inactives show top-dose activity, negative = toxicity, hits mostly cytotoxic; HT-1080 IDH1 knockdown viability, ATP luminescence, 48 h; 360,000 compounds, 2% hits;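 further: potency means the concentration at half of the fitted maximal effect; 0% = DMSO wells and -100% = cell-free medium wells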
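After a 2 h attachment period, IDH1KD HT-1080 cells took pin-transferred compound for 48 h at 37 °C; ATP-based luminescence after 10 min room-temperature reagent incubation reported viability.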
DT40 TDP1 CPT – DT40-hTDP1 cell growth loss with CPT | chicken DT40 Tdp1-/-;hTDP1 cells + 20 nM CPT, ATP luminescence, 48 h | Potency, µM (titrated, usually from 46.2 µM), without a hit: top-dose activity change, negative = growth inhibition, most hits filed as inhibitors | 420,000 compounds, 12% hits; further: potency means the concentration at half of the fitted maximal effect; nearly all actives have a fitted effect of over 55% in size
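Cell growth measured by CellTiter-Glo luminescence after a minimum 48 h, 37 C compound exposure with 20 nM CPT in Tdp1-knockout DT40 cells stably expressing hTDP1, seeded 400/well; qHTS titration format.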
IL-1B inflam inh – inhibitors of inflammasome signaling (IL-1 beta secretion) | THP-1 LPS/ATP IL-1B secretion, AlphaLISA, 16 h; stronger effect = lower value | 360,000 compounds, 4.7% hits | activity change, % at 57.5 µM; in the data active means activity change below about -50%; inconclusive means mostly about -30% to -49%
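THP-1 cells pretreated 1 hr with compounds (up to 57.5 uM final), then stimulated with LPS (250 ng/mL final) plus ATP (1.25 mM final); secreted IL-1B measured by AlphaLISA after 16 hr, decreased signal indicating inhibition.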
ELG1 repair inh – blocks ELG1-dependent DNA repair in HEK293T cells; HEK293T ELG1-luciferase reporter, luminescence, 16 h; DNA damage induced by 5-fluorouridine; Potency, µM (doses to about 46.1 µM), for the others: at the top dose activity change, negative = inhibition, hits mostly inhibitors; 330,000 compounds, 2.3% hits; further: potency means the concentration at half of the fitted maximal effect; nearly all actives have a fitted effect of over 55% in size
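Cells (2,000 per well) received 5-fluorouridine plus test compound or DMSO and were incubated 16 hr at 37 °C, 5% CO2. Luciferase activity was read by luminescence 30 min after ONE-Glo addition; signal suppression marked inhibition of damage-induced ELG1 function.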
DT40 TDP1 no CPT – qHTS for Inhibitors of human tyrosyl-DNA phosphodiesterase 1 (TDP1): qHTS in cells in absence of CPT. DT40 Tdp1-/- hTDP1 cells, no CPT, ATP luminescence, 48 h. Potency, µM (titrated, usually from 46.2 µM), inactives show at the top dose activity change, negative = growth inhibition, hits mostly inhibitors. 420,000 compounds, 15% hits. AID 686978, 2013; further: potency means the concentration at half of the fitted maximal effect; nearly all actives have a fitted effect of over 55% in size
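Cells were dispensed at 400 per well, compounds added by pin tool, plates incubated ≥48 hr at 37 °C, then CellTiter-Glo added for 30 min at room temperature before luminescence reading. Line: DT40 Tdp1-/- complemented with hTDP1; camptothecin omitted.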
HT1080NT lethal – kills 2HG-producing HT-1080-NT fibrosarcoma cells; Potency, µM (titrated, usually from 46.1 µM), for inactives: at the top dose activity, negative = less viability, actives largely listed as cytotoxic; HT-1080-NT fibrosarcoma viability, CellTiter-Glo ATP luminescence, 48 h; 360,000 compounds, 1.6% hits;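 further: NT is the 2HG producing partner of a matched IDH1 knockdown line; potency means the concentration at half of the fitted maximal effect; 0% = DMSO-treated cells and -100% = media-only wells without cells; nearly all actives have a fitted effect of over 55% in size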
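HT-1080-NT; 750 cells/well; 5% FBS RPMI; 48 h compound, 37 degrees C; CellTiter-Glo luminescence; curve fitting and curve-class assignment.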
Numbers without * were called inactive. An excerpt weighted towards active compounds, which were near 19% of everything screened. Unless noted, the call rests on the fitted dose curve; in most records, active means well fitted curve in the direction sought with a large enough effect; inconclusive means small, poorly fitted or top-dose-only effect, or another doubt; inactive means no such curve, though single readings can be large; an effect the other way counts as inactive or inconclusive. Unless noted, on the % scale 0 is the no-effect control and ±100 the full control effect.

`COc1ccc2c(c1)c1c(c(=O)n(CCc3ccccc3)c(=O)n1Cc1cccc(F)c1)n2C` gave DT40 TDP1 CPT -3.2% and DT40 TDP1 no CPT -3.0%.
`O=C(OCC(=O)N1CCCCCC1)c1cccc(Cl)c1` gave HT1080 IDH1KD tx 9.0%, DT40 TDP1 CPT 9.7%, IL-1B inflam inh 8.7, ELG1 repair inh inconclusive, DT40 TDP1 no CPT -2.4% and HT1080NT lethal 6.5%.
`O=S(=O)(NCc1ccc(F)cc1)c1ccccc1Br` gave HT1080 IDH1KD tx 17.5%, DT40 TDP1 CPT inconclusive, IL-1B inflam inh -5.9, ELG1 repair inh 4.7%, DT40 TDP1 no CPT inconclusive and HT1080NT lethal inconclusive.
For CC1CCCN(CCOCCOc2ccc(Br)cc2Cl)C1 (stereo not drawn) the results were HT1080 IDH1KD tx inconclusive, DT40 TDP1 CPT 18.4µM*, IL-1B inflam inh inconclusive, ELG1 repair inh -2.8%, DT40 TDP1 no CPT 18.4µM* and HT1080NT lethal inconclusive.
For Cc1sc(NC(=O)CSC2=NCCS2)nc1-c1ccccc1 the results were HT1080 IDH1KD tx -1.5%, DT40 TDP1 CPT -22.6%, IL-1B inflam inh -97.3*, ELG1 repair inh inconclusive, DT40 TDP1 no CPT inconclusive and HT1080NT lethal 13.6%.
`OC[C@H]1O[C@@H](n2cnc3c(=S)nc[nH]c32)[C@H](O)[C@@H]1O` gave DT40 TDP1 CPT 11.9µM* and DT40 TDP1 no CPT 10.6µM*.
For COc1cc(/C=C\C(=O)NCc2ccc3c(c2)cc(C)n3C)cc(OC)c1OC the results were HT1080 IDH1KD tx 0.9%, DT40 TDP1 CPT -19.8%, IL-1B inflam inh -28.1, ELG1 repair inh -23.2%, DT40 TDP1 no CPT 25.9µM* and HT1080NT lethal 0.4%.
Screening Cc1ccc2nc(-c3ccccn3)c(Nc3ccc(F)cc3)n2c1 returned DT40 TDP1 CPT 2.06µM* and DT40 TDP1 no CPT 2.31µM*.
`Cc1cc(Sc2ccc([N+](=O)[O-])cn2)ccc1Br` gave HT1080 IDH1KD tx 3.0%, DT40 TDP1 CPT -39.5%, IL-1B inflam inh -13.6, DT40 TDP1 no CPT inconclusive and HT1080NT lethal -12.8%.
For COc1ccc(C(=O)N2CCc3cc4c(cc3C2C)OCCCO4)cc1 (stereo not drawn) the results were HT1080 IDH1KD tx -5.8%, DT40 TDP1 CPT 20.6µM*, IL-1B inflam inh -1.7, ELG1 repair inh -23.8%, DT40 TDP1 no CPT 20.6µM* and HT1080NT lethal -1.2%.
Screening O=C(NC(=S)Nc1ccccn1)c1cccc([N+](=O)[O-])c1 returned HT1080 IDH1KD tx 16.9%, DT40 TDP1 CPT inconclusive, IL-1B inflam inh -4.2, ELG1 repair inh inconclusive, DT40 TDP1 no CPT 18.4µM* and HT1080NT lethal 22.9%.
For Cc1cccc2nc(-c3cccc(NC(=O)c4ccc(Cl)cc4)c3)cn12 the results were HT1080 IDH1KD tx -22.6%, DT40 TDP1 CPT 20.6µM*, IL-1B inflam inh 5.1, ELG1 repair inh inconclusive, DT40 TDP1 no CPT inconclusive and HT1080NT lethal -22.7%.
For Cn1c(=O)c2cc(NC(=O)CCc3cccc(Cl)c3)ccc2n1Cc1cccc(C(F)(F)F)c1 the results were HT1080 IDH1KD tx 9.4%, DT40 TDP1 CPT -20.4%, IL-1B inflam inh 55.1, DT40 TDP1 no CPT -24.5% and HT1080NT lethal 28.2%.
For Fc1cccc(Cl)c1-c1nnc2ccc3ccccc3n12 the results were HT1080 IDH1KD tx 0.3%, DT40 TDP1 CPT 25.9µM*, IL-1B inflam inh -16.7, ELG1 repair inh inconclusive, DT40 TDP1 no CPT 10.3µM* and HT1080NT lethal -2.5%.
O=C(Nc1nc2cc3c(cc2s1)OCO3)c1ccco1 was read as HT1080 IDH1KD tx inconclusive, DT40 TDP1 CPT inconclusive, IL-1B inflam inh -1.6, ELG1 repair inh inconclusive, DT40 TDP1 no CPT inconclusive and HT1080NT lethal inconclusive.
COC(=O)c1cccc(N(CC(=O)NC2CCCCC2)C(=O)CNC(=O)c2cccs2)c1 was read as HT1080 IDH1KD tx 22.6%, DT40 TDP1 CPT 6.4%, IL-1B inflam inh 20.4, ELG1 repair inh -1.5%, DT40 TDP1 no CPT -15.7% and HT1080NT lethal 0.5%.
Screening CC(OC(=O)c1cc(=O)[nH]c2ccccc12)C(=O)c1ccccc1 (stereo not drawn) returned HT1080 IDH1KD tx 10.1%, DT40 TDP1 CPT -18.3%, IL-1B inflam inh 7.9, ELG1 repair inh 18.1%, DT40 TDP1 no CPT -23.6% and HT1080NT lethal 9.3%.
For CCC1=Nc2cc(C(=O)NCCCOC)ccc2Sc2ccccc21 the results were HT1080 IDH1KD tx 1.03µM*, DT40 TDP1 CPT 1.46µM*, IL-1B inflam inh 55.5, ELG1 repair inh inconclusive, DT40 TDP1 no CPT 1.16µM* and HT1080NT lethal 0.651µM*.
CCCCN(C)CC(O)Cn1cc(/C=C/C(=O)c2ccc(OC)c(OC)c2)c2ccccc21 (stereo not drawn) was read as DT40 TDP1 CPT 18.4µM* and DT40 TDP1 no CPT 20.6µM*.
Screening O=C(c1ccco1)N1CCCN(Cc2cn[nH]c2-c2ccc(-c3ccccc3)cc2)CC1 returned HT1080 IDH1KD tx -16.3%, DT40 TDP1 CPT -5.5%, IL-1B inflam inh -81.6*, ELG1 repair inh inconclusive, DT40 TDP1 no CPT inconclusive and HT1080NT lethal -17.5%.
`Cc1cccc(C)c1-n1nnnc1C1(C)CCC(=O)N1Cc1cccc(C(F)(F)F)c1` (stereo not drawn) gave HT1080 IDH1KD tx 7.5%, DT40 TDP1 CPT 23.1µM*, IL-1B inflam inh 29.9, DT40 TDP1 no CPT 23.1µM* and HT1080NT lethal -2.7%.
Cc1ccc(-n2cccn2)c(CN2CCCC(CNC(=O)c3ccc(F)cc3)C2)c1 (stereo not drawn) was read as HT1080 IDH1KD tx -27.7%, DT40 TDP1 CPT inconclusive, IL-1B inflam inh -2.7, ELG1 repair inh -8.0%, DT40 TDP1 no CPT 11.6µM* and HT1080NT lethal inconclusive.
`CN(CC(=O)Nc1cccc(C(F)(F)F)c1)C1=NS(=O)(=O)c2ccccc21` gave HT1080 IDH1KD tx 1.2%, DT40 TDP1 CPT -24.9%, IL-1B inflam inh 7.4, ELG1 repair inh 10.7%, DT40 TDP1 no CPT -12.9% and HT1080NT lethal 0.2%.
Screening COc1ccc(OC)c(NS(=O)(=O)c2ccc3c(c2)CCCN3C(=O)C2CCC2)c1 returned DT40 TDP1 CPT 23.1µM* and DT40 TDP1 no CPT inconclusive.
For Cc1cc(NC(=O)CSc2nc(-c3ccco3)cc(C(F)(F)F)n2)no1 the results were HT1080 IDH1KD tx 0.517µM*, DT40 TDP1 CPT 0.581µM*, IL-1B inflam inh 61.9, ELG1 repair inh inconclusive, DT40 TDP1 no CPT 0.731µM* and HT1080NT lethal 0.581µM*.

Source: PubChem
